Screening results (PubChem BioAssay)
HTT cytoprotect = Huntington cell model cytoprotection by ATP luminescence; hit rate 0.14% among 230,000; PC12 HTT-Q103 induced, cytoprotection, ATP luminescence, 40 h; Potency, µM (top dose mostly 56.4 µM), hits mostly activators; active means well fitted curve in the direction sought with a large enough effect; inconclusive means small, poorly fitted or top-dose-only effect, or another doubt; inactive means no such curve, though single readings can be large; an effect the other way counts as inactive or inconclusive; further: nearly all actives have a fitted effect of over 45% in size
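Huntington model: PC12 line, ecdysone-inducible HTTQ103 exon1–GFP, tebufenozide 100 nM. Test articles in a dose series. Endpoint luminescence from cellular ATP.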
PNC assembly inh = inhibitors of perinucleolar compartment assembly | AID 2417 | PC3M PTB-GFP, PNC prevalence imaging, 16 h; hits give low values | hit rate 3.1% among 140,000 | activity change (PNC), negative = inhibition, % at 10 µM;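 active means readout at or below -70, meaning at least 70% loss of cells showing the perinucleolar compartment, a nuclear body marking cancer cells; inconclusive means readout between -30 and a set limit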
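Read-out is percentage of cells bearing a perinucleolar compartment, from automated 20x imaging of fixed, Hoechst-stained PC3M PTB-GFP cells. Cells were seeded 4 h, then exposed 16 h to compound (23 nl of library stock) in duplicate plates.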
HTT aggregate = inhibitors of mutant huntingtin aggregate formation in PC12 cells; PC12 HttQ103-GFP aggregates, Acumen cytometry, 40 h; Potency, µM (doses to about 46.1 µM), hits mostly inhibitors; hit rate 1.1% among 220,000; active means well fitted curve in the direction sought with a large enough effect; inconclusive means small, poorly fitted or top-dose-only effect, or another doubt; inactive means no such curve, though single readings can be large; an effect the other way counts as inactive or inconclusive; further: nearly all actives have a fitted effect of over 60% in size
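PC12 cells stably carrying ecdysone-inducible HTT exon 1 Q103–GFP were induced with tebufenozide (100 nM final) and treated with library compounds in titration. GFP aggregates in lysates were counted by laser scanning cytometry.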
HPGD inh = blocks human HPGD enzyme activity. P15428. purified HPGD, NADH fluorescence kinetic, PGE2 substrate. Potency, µM, actives largely listed as inhibitors. hit rate 4.3% among 150,000. AID 894
Target sequence (P15428 whole entry, looked up): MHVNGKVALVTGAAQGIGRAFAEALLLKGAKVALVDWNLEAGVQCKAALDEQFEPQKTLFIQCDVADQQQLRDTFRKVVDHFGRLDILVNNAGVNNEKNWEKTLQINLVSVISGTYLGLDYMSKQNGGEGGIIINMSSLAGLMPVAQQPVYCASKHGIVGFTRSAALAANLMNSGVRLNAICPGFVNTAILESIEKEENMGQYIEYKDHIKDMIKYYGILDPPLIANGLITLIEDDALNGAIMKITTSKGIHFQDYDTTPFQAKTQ
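NADH formation kinetics: reaction with 30 uM PGE2 and 1 mM NAD+ (final), 20 nM enzyme, Tris-HCl pH 8 with Tween 20, after 15 min compound preincubation at room temperature. Fluorescence change, last versus first of five reads.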
ALDH1A1 inh = inhibitors of human aldehyde dehydrogenase 1A1; Potency, µM (series often up to 75.3 µM), actives largely listed as inhibitors; Purified ALDH1A1, NADH fluorescence, propionaldehyde substrate; AID 1030; P00352; hit rate 7.3% among 220,000
GoLoco inh red = inhibitors of human Gai1-RGS12 GoLoco interaction (red fluorophore) | P63096 | Gai1:RGS12 GoLoco peptide FP, rhodamine, 10 min | Potency, µM (top dose mostly 61.6 µM), hits mostly inhibitors | hit rate 0.44% among 230,000 | AID 880; active means well fitted inhibition curve with a large enough effect, not every such curve was filed as active; inactive means no such curve, though single readings can be large or run the other way; further: nearly all actives have a fitted effect of over 30% in size
Target sequence (P63096 whole entry, looked up): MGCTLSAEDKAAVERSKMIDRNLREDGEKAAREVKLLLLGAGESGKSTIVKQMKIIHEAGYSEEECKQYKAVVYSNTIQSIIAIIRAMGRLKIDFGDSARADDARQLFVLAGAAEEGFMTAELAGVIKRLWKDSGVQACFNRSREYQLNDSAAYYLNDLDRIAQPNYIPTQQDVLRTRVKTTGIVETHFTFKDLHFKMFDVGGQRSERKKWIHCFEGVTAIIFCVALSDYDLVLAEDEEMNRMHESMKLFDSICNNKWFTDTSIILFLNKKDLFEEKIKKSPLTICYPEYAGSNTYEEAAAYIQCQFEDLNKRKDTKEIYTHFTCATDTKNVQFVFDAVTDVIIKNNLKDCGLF
A number is an active result; n = inactive; u = inconclusive; x = no result shown; [ ] = dose if it differs, or a comment. Compounds with a hit are over-represented: about 11% of the library has one in this group of screens. Unless noted, the call rests on the fitted dose curve; in most records, active means well fitted inhibition curve with a large enough effect (not every such curve was filed as active); inconclusive means small, poorly fitted or top-dose-only effect, or another doubt; inactive means no such curve, though single readings can be large or run the other way.

SMILES | HTT cytoprotect | PNC assembly inh | HTT aggregate | HPGD inh | ALDH1A1 inh | GoLoco inh red
O=C(CSc1nnc(-c2ccc(Cl)cc2)n1Cc1ccco1)Nc1ccc2c(c1)OCCO2 | n | n | n | 25.1µM | 5.01µM | n
CCc1c2c(nc3cccc(C(C)C)c13)-c1cccc(=O)n1C2 | n | x | x | u | u | n
CSc1nc2ccc(NS(=O)(=O)c3ccc([N+](=O)[O-])cc3)cc2s1 | n[10 µM] | x | n[9.22 µM] | x | n | n
CC(=O)N(\C=C/C=C/C=C1\Sc2ccccc2C1=O)c1ccccc1 | n[10 µM] | x | n | x | 18µM | n
Cn1c(-c2ccc(F)cc2)cnc1NCc1ccc(C#N)cc1 | n[10 µM] | n | n | n | 5µM | n
CN(C(=O)CSc1nnc(-c2cccnc2)n1-c1ccccc1F)C1CCS(=O)(=O)C1 (stereo not given) | n | x | n | x | n | n
O=C(COc1cccnc1[N+](=O)[O-])NCCc1ccc(F)cc1 | n[1.9 µM] | x | n[9.22 µM] | x | n | n
CCOc1ccc(Br)cc1S(=O)(=O)Nc1ccc(C(=O)Nc2ccc(C)cc2)cc1 | n[0.074 µM] | n | n | n | n | n
O=[N+]([O-])c1ccccc1CNC(Cc1ccccc1)c1ccccc1 (stereo not given) | n[10 µM] | u | n | n | 13µM | n
CC(C)C[C@H](NC(=O)N1CCCCCC1)C(=O)N[C@H](Cc1cn(C)c2ccccc12)C(=O)N[C@H](Cc1ccccn1)C(=O)O | u | x | x | n | n | n
Cc1cccc(C(=O)NN2C(=O)C3C(c4ccccc4)C=CC(c4ccccc4)C3C2=O)c1 (stereo not given) | n | n | n | n | n | n
COc1cc2c(=O)n(Cc3ccccc3)c(=O)n(CC(=O)C(C)(C)C)c2cc1OC | n[10 µM] | x | n[9.22 µM] | x | x | n
CC1=CC(=O)C=CC1(C)C(Cl)Cl (stereo not given) | n | n | n | n | n | n
O=C(O)c1cccc(NC(=O)c2ccc3c(c2)C(=O)N(CC2CCCO2)C3=O)c1 (stereo not given) | n[10 µM] | u | n | n | u | n
COc1cc(/C=C/C(=O)Nc2cc(S(=O)(=O)N3CCOCC3)ccc2N2CCCC2)cc(OC)c1OC | n[10 µM] | x | n | x | 11.2µM | n
O=C1CN(C(=O)Cn2ncc(Cl)c(Cl)c2=O)c2ccccc2N1 | n | x | 11µM | x | 3.2µM | n
O=C(/C=C/c1ccco1)N1CCN(S(=O)(=O)/C=C/c2ccccc2)CC1 | n | x | n | x | 7.9µM | n
O=C(N/N=C/c1coc2ccccc2c1=O)c1cn(-c2ccccc2)nc1-c1ccccc1 | n[10 µM] | n | n | n | 3.2µM | n
c1ccc(C(c2nnnn2C2CCCC2)N2CCN(c3nc4ccccc4s3)CC2)cc1 (stereo not given) | n[10 µM] | n | n | n | 14.1µM | n
c1csc(-c2nc(CN3CCSCC3)cs2)c1 | n[10 µM] | x | n[9.22 µM] | x | x | n
Cc1cccc(C)c1NC(=O)CCCSc1nnc(-c2ccco2)o1 | n | n | n | n | n | n
CC(C)[C@@H](CC(=O)N[C@@H]1CCCC[C@H]1C(=O)N[C@H](CC(=O)N[C@@H](CCC(=O)O)CC(=O)O)Cc1ccccc1)NC(=O)C[C@H](Cc1c[nH]c2ccccc12)NC(=O)[C@@H]1CNCC[C@H]1N | n[1.9 µM] | x | x | n | n | n
Cc1ccc(OCCCN2C(=O)C(=O)c3cccc(C)c32)cc1 | n | n | n | 17.8µM | 0.0708µM | n
Cn1nnnc1SCC(=O)N1CCc2ccccc21 | n[10 µM] | x | n[9.22 µM] | x | x | n
O=C(c1ccco1)N1CCC2(CC1)CCN(c1cccc(-c3ccccc3)c1)CC2 | u | x | x | n | 28.2µM | n
SMILES | HTT cytoprotect | PNC assembly inh | HTT aggregate | HPGD inh | ALDH1A1 inh | GoLoco inh red
CCCOC(C(=O)OC1CCN(C)CC1)(c1ccccc1)c1ccccc1 | n | x | n | x | x | x
S=c1[nH]nc(COc2ccc(Cl)cc2)n1C1CCCCC1 | n[10 µM] | n | n | 14.1µM | u | n
CCN(CC)S(=O)(=O)c1cccc(C(=O)N2CCCCC2)c1 | n[0.074 µM] | u | n | n | n | n
O=c1/c(=C\c2ccc3c(c2)OCO3)sc2n1CCCN=2 | n[10 µM] | n | n | n | u | n
O=C(CCCCCN1C(=O)c2ccccc2C1=O)Nc1nccs1 | n | u | n | 7.1µM | n | n
O=C(CCN1CCCCC1)c1ccccc1 | n | n | n | n | 1.12µM | n
CC(C)NCC[C@@H](O)c1cc2ccccc2o1 | n[10 µM] | x | x | n | n[13.5 µM] | n[14.2 µM]
O=C(COc1ccccc1[N+](=O)[O-])N1CCN(S(=O)(=O)c2ccccc2)CC1 | n | x | n | x | n | n
OCC1OC(c2ccc3c(c2)OCO3)C=CC1Oc1cc(Cl)cc(Cl)c1 (stereo not given) | n[10 µM] | x | x | x | u | x
CN(C)S(=O)(=O)c1ccc(Nc2ccc(O)c3c2C(=O)c2c([N+](=O)[O-])ccc(O)c2C3=O)cc1 | n[10 µM] | x | x | n | n[13.5 µM] | n[14.2 µM]
Nc1nnc(CSCc2ccc(F)cc2)s1 | n[10 µM] | u | n | 22µM | 10µM | n
CCn1c(SCc2ccc(C(=O)OC)o2)nc2sc3c(c2c1=O)CCCC3 | n[10 µM] | n | n | n | n | n
O=C(NN=C1CCCC1)c1[nH]c2ccc(Br)cc2c1-c1ccccc1 | n[10 µM] | x | n[9.22 µM] | x | 18µM | n
O=C(NCc1cccs1)C1CC1 | u | x | n | x | n | n
COC(=O)c1cc(NC(=O)/C=C/c2ccccc2)ccc1O | n[10 µM] | x | n[9.22 µM] | x | n | n
CCOC(=O)c1c(NC(=S)Nc2ccc(OCC)cc2)sc2c1CCN(C)C2 | n[10 µM] | x | n[9.22 µM] | x | 24µM | n
NC(=S)NC1CC2C=CC1C2 (stereo not given) | n[10 µM] | x | n[9.22 µM] | x | n | n
O=C(Nc1ccc2c(c1)OCCO2)c1cccs1 | n[1.9 µM] | u | n | 20µM | u | n
CCC(=O)N1N=C(c2c(-c3ccccc3)c3cc(Cl)ccc3[nH]c2=O)CC1c1ccco1 (stereo not given) | n[10 µM] | -82 | u | x | u | x
O=C(N/N=C/c1ccc([N+](=O)[O-])o1)c1ccc(O)cc1 | x | n | n | n | 25µM | n
CCN1CCN(C(=O)Nc2cccc(C(F)(F)F)c2)CC1 | n[0.074 µM] | -123 | n | n | n | n
N#C/C(=C\c1ccc([N+](=O)[O-])cc1)C(=O)Nc1ccccc1O | n[10 µM] | n | n | n | 18µM | n
C=CCC1(NCc2ccco2)CCN(CC)CC1 | n | x | n | x | u | n
CCSC(C)CC1C/C(=N/O)c2c(CC)noc2C1 (stereo not given) | n | -86 | n | u | n | n
C=CCc1ccc(OCC(O)COCC)c(OC)c1 (stereo not given) | n | n | n | n | 28µM | n
SMILES | HTT cytoprotect | PNC assembly inh | HTT aggregate | HPGD inh | ALDH1A1 inh | GoLoco inh red
CC(=O)Nc1cccc(C(=O)/C=C/c2ccc(C)cc2)c1 | n[10 µM] | u | n | n | n | n
N#C/C(=C\N1CCNC1=S)C(=O)c1ccc2ccccc2c1 | n[10 µM] | x | x | n | u | n[14.2 µM]
O=C(c1ccccc1)C1CN(Cc2ccccc2)CCC1(O)c1ccccc1 (stereo not given) | n[10 µM] | x | n[9.22 µM] | x | 0.224µM | n
COc1ccc(-c2cc(OC)c3ccccc3n2)cc1 | x | u | u | u | u | n
CC(C)OC(=O)CSc1nnc(-c2ccncc2)n1N | n | n | n | n | n | n
Cc1ccc(NC(=O)CSc2ccc(-c3ccco3)nn2)c(C)c1 | u | x | n | x | u | n
Cc1cc(C(F)(F)F)nn1CC(=O)NNC(=S)Nc1cccc(Cl)c1 | n | n | n | n | 20µM | n
